Pf growth 96h = Primary qHTS for delayed death inhibitors of the malarial parasite plastid, 96 hour incubation; P. falciparum luciferase reporter growth, 96 h; Potency, µM (series often up to 28.7 µM), hits mostly inhibitors; 6.9% of 320,000 active
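Luminescence readout: decreased luciferase signal marks inhibited growth of reporter-expressing P. falciparum in infected red cells (2% hematocrit, 0.05% parasitemia final), exposed to compound two generations (96 h, 37 C, 5% CO2).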
Pf growth 48h = Primary qHTS for delayed death inhibitors of the malarial parasite plastid, 48 hour incubation. P. falciparum luciferase growth in erythrocytes, 48 h. Potency, µM (doses to about 28.7 µM), hits mostly inhibitors. 5.9% of 310,000 active
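First compound was added to culture medium, then infected red cells at 0.1% parasitemia and 2% hematocrit (final). After incubation at 37 C under 5% CO2, luciferase detection reagent was dispensed and light output recorded.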
AMA1-RON2 inh = qHTS for Inhibitors of AMA1-RON; Towards Development of Antimalarial Drug Lead: Primary Screen; Potency, µM (highest dose often 58.2 µM), hits mostly inhibitors; 0.2% of 360,000 active; AlphaScreen AMA1-biotinylated RON2 peptide binding; Plasmodium falciparum AMA1 (3D7) - RON2 peptide interaction; also: nearly all actives have a fitted effect of over 45% in size
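AMA1 (3D7) with his tag at 25 nM final met compounds first, then biotinylated RON2 peptide at 25 nM; detection used donor plus acceptor beads, 10 µg/mL apiece, read by AlphaScreen after 30 min at room temperature.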
SARS PLP yeast = qHTS of Yeast-based Assay for SARS-CoV PLP. S. cerevisiae expressing SARS-CoV PLpro, growth rescue. Potency, µM (titrated, usually from 32.9 µM), hits mostly activators. 0.19% of 330,000 active; calls by dose curve; also: nearly all actives have a fitted effect of over 55% in size
Shiga inhibitor = A qHTS for Small Molecule Inhibitors of Shiga Toxin | Vero cells, Shiga toxin protein synthesis inhibition reporter | inhibition, % at 38.7 µM | 9.2% of 290,000 active; in the data active = inhibition mostly above about 28%, no sharp cut-off; inactive = mostly below about 43%
CHX counter = Cycloheximide Counterscreen for Small Molecule Inhibitors of Shiga Toxin | max response, % | cell reporter, cycloheximide protein synthesis inhibition counterscreen | 12% of 300,000 active; in the data active = max response mostly above about 13%, no sharp cut-off; inactive = mostly below about 14%; also: read at 38.3 µM for the half of the compounds with a filed dose
Of the large screens only hits and unclear results are named; the others gave an inactive call. Rows were chosen to be rich in hits. Some 19% of all compounds tested hit in one or more screens of this group. Unless noted, calls follow the shape of the dose curve; as a rule, active = well fitted curve in the direction sought with a large enough effect; inconclusive = small, poorly fitted or top-dose-only effect, or another doubt; inactive = no such curve, though single readings can be large; an effect the other way counts as inactive or inconclusive.

Cc1ccc(CNS(=O)(=O)NCc2cccs2)cc1	none
CC(C)c1ccc(S(=O)(=O)N2CCC(C(=O)N3CCC3)CC2)cc1	Pf growth 48h inconclusive (no result: Shiga inhibitor, CHX counter)
CCc1ccc(C(C(=O)NC(C)(C)CC)N(Cc2ccco2)C(=O)Cn2nnc3ccccc32)cc1 (stereo not drawn)	Pf growth 48h 12µM
O=C1N=C(N2CCN(c3ccccc3)CC2)S/C1=C/c1cccs1	Pf growth 96h 13µM
Cc1cc2occ(CC(=O)N(C)CC(=O)Nc3ccccc3Cl)c2cc1C	none (no result: Shiga inhibitor, CHX counter)
CCCCCC(=O)N1C[C@H](O)[C@@H](n2cc(COC(=O)c3ccccc3)nn2)C[C@@H]1c1ccc(Cl)cc1	none (no result: Pf growth 96h, Pf growth 48h, SARS PLP yeast, Shiga inhibitor, CHX counter)
O=C(N/N=C/C(Cl)=C/c1ccccc1)c1ccccc1F	Pf growth 96h inconclusive, Shiga inhibitor 80, CHX counter 56
Cc1ccc(C2=NN=C(NC(=O)C(F)(F)F)SC2)cc1	Pf growth 96h inconclusive, Shiga inhibitor 110.8, CHX counter 26.5
CCN(c1ccc(OC)cc1)S(=O)(=O)c1ccc2c(c1)CC(C)N2C(=O)C1CC1 (stereo not drawn)	Pf growth 96h inconclusive, Pf growth 48h inconclusive, CHX counter 22
CCC1Oc2ccc(C)cc2N(CC(=O)N(Cc2ccncc2)Cc2ccco2)C1=O (stereo not drawn)	Pf growth 48h 11.7µM
CCC(=O)N1CCc2cc(S(=O)(=O)NCCC(=O)Nc3ccccc3C)ccc21	Pf growth 96h 11.7µM, Pf growth 48h inconclusive
Cc1ccc(NC(=O)COCC(=O)Nc2ccc(F)cc2)cc1	none
CN1CCN(S(=O)(=O)c2ccc(NC(=S)NC(=O)c3ccc(Cl)cc3)cc2)CC1	Pf growth 96h 2.3µM, Pf growth 48h 4.7µM, CHX counter 23
Cc1nn(C)c(C)c1S(=O)(=O)NC1CCCC1	Pf growth 48h inconclusive
C=CCOc1ccc(/C=N\NC(N)=S)cc1	Pf growth 48h inconclusive
CCOC(=O)C1C(=O)C=C(Nc2ccccc2F)CC1c1ccccc1 (stereo not drawn)	Shiga inhibitor 53.5, CHX counter 46.4
COc1ccc(C(CNC(=O)c2ccc(-c3ccccc3)cc2)N(C)C)cc1OC (stereo not drawn)	Pf growth 96h inconclusive, Pf growth 48h inconclusive, CHX counter 10
Cc1ccc(NC(=O)C2COc3ccccc3O2)c(C)c1 (stereo not drawn)	CHX counter 23 (no result: Shiga inhibitor)
COc1ccc(CCNC(=O)c2sc(=S)n(C)c2N)cc1	Pf growth 96h 1.9µM
S=c1nc[nH]c2c1ncn2C1CCCO1 (stereo not drawn)	none
CCNC(=O)c1ccccc1-c1nc(-c2ccccc2)no1	none
COc1ccc(C(=O)O)cc1S(=O)(=O)NC(C)C	none
Fc1cccc2sc(N3CCCC3)nc12	Shiga inhibitor 89, CHX counter 43
CCOC(=O)c1nc(Nc2cc(C)cc(C)c2)c2ccccc2n1	Pf growth 96h inconclusive, Pf growth 48h inconclusive
O=C(O)c1cc(-c2ccc(-c3c(-c4ccc5c(c4)OCO5)noc3-c3ccsc3)cc2)nc2ccccc12	Pf growth 96h inconclusive, Shiga inhibitor 61, CHX counter 36
CC1(C(=O)Nc2cccc(Oc3ccccc3)c2)CCN1Cc1cccc2c1OCO2 (stereo not drawn)	none (no result: Pf growth 96h, Pf growth 48h, SARS PLP yeast, Shiga inhibitor, CHX counter)
COC(=O)c1c(NC(=O)c2cccc(S(=O)(=O)N3CCN(C)CC3)c2)sc(C)c1C	Pf growth 96h 12µM, Pf growth 48h inconclusive (no result: Shiga inhibitor, CHX counter)
CC(=O)N1N=C(c2ccc([N+](=O)[O-])cc2)CC1c1ccccc1Cl (stereo not drawn)	Pf growth 48h inconclusive
O=C(NC1CCCCC1)C(=S)NCc1ccccc1	Shiga inhibitor 83, CHX counter 21
Cc1ccc2nc(-c3ccc(NC(=O)CSCC(=O)O)cc3)sc2c1	Shiga inhibitor 87, CHX counter 55
c1ccc(Sc2ncnc3c2oc2ccccc23)nc1	Pf growth 96h inconclusive, Shiga inhibitor 115.3, CHX counter 63.6
CCC(=O)n1nc(-c2cccnc2)nc1NCc1ccc(OC)cc1	none
Cc1onc(-c2c(Cl)cccc2Cl)c1C(=O)N=C(N)N1CC(C)OC(C)C1 (stereo not drawn)	Pf growth 96h 11.7µM, Pf growth 48h 3.29µM
CC(C)NC(=O)Nc1ccc2c(c1)C(=O)N([C@H](C)CO)C[C@H](C)[C@@H](CN(C)C(=O)Nc1ccc3c(c1)OCO3)O2	none (no result: Pf growth 96h, Pf growth 48h, Shiga inhibitor, CHX counter)
COc1ccc(CNS(=O)(=O)NCc2ccc(C)cc2)cc1	none

High-throughput results deposited in PubChem BioAssay by National Center for Advancing Translational Sciences (NCATS).
